Measured values published in PubChem BioAssay AID602342 (Broad Institute, 2012).
Among all 340,000 compounds or so, about 1,000 (0.29%) were called active. The entries come from a sample that favours actives as a whole. Values without a mark were called inactive.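 How the source made its calls: active means mean replicate activation score at least 90 and every replicate individually at or above 90; inconclusive means only one of the two criteria met; inactive means neither criterion met.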

assay: miR-122 Renilla sensor signal increase in Huh7, primary screen, miR-122 inhibitor project, cell-based, single point, plate reader (AID 602342); conditions: Huh7 miR-122 Renilla luciferase sensor, 48 h, stronger effect = higher value, neutral wells = 0, positive control = 100; at 16.7 µM unless noted;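 further: higher luciferase means less miR-122 activity so hits act as miR-122 inhibitors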

| SMILES | activation (reporter increase) |
| --- | --- |
| O=C1c2ccccc2C2=Nc3ccccc3SC(c3ccccc3F)C12 (centres undefined) | 162% [at 12.5 µM] (active) |
| O=S(=O)(/C=C/c1ccccc1)NCCc1ccccn1 | 73.3% [at 12.5 µM] |
| C[C@@H]1CN([C@@H](C)CO)C(=O)c2cc(NC(=O)Nc3cccc4ccccc34)ccc2O[C@H]1CN(C)Cc1ccc(Oc2ccccc2)cc1 | -7.47% |
| CO[C@@H]1CN(C)C(=O)c2ccc(NC(=O)C3CCC3)cc2OC[C@H](C)N(C(=O)CN(C)C)C[C@H]1C | -7.5% |
| Cn1c(=O)c2cn(-c3cccc4ccccc34)cc2n(C)c1=O | -1.8% [at 12.5 µM] |
| C[C@H](CO)N1C[C@H](C)[C@H](CN(C)Cc2ccc(C(=O)O)cc2)Oc2c(NC(=O)C3CCOCC3)cccc2C1=O | -5.1% |
| C[C@@H]1CN([C@@H](C)CO)C(=O)Cc2cc(NC(=O)Nc3ccc(F)cc3)ccc2O[C@@H]1CN(C)C | -1.94% |
| O=C(CN1CCOCC1)Nc1ccc(NC(=O)CN2CCOCC2)c(Cl)c1 | 4.91% [at 12.5 µM] |
| C[C@H](CO)N1C[C@H](C)[C@H](CN(C)C(=O)NC2CCCCC2)OCCCC[C@H](C)Oc2ccc(NC(=O)Nc3ccc4c(c3)OCO4)cc2C1=O | -2.47% |
| CSc1ccc(S(=O)(=O)NC2CCCCC2)cc1 | 102% [at 12.5 µM] (active) |
| C[C@@H]1CN([C@H](C)CO)C(=O)c2cc(C#CCN(C)C)cnc2O[C@H]1CN(C)C(=O)NC1CCCC1 | 26% |
| CO[C@H]1CN(C)C(=O)c2ccc(NS(=O)(=O)c3ccccc3C)cc2OC[C@H](C)NC[C@H]1C | 6.89% |
| Cc1ccccc1-c1cnc2c(c1)C(=O)N([C@@H](C)CO)C[C@@H](C)[C@@H](CN(C)CC1CCOCC1)O2 | -4.12% |
| Cc1noc(C)c1NC(=O)Nc1ccc2c(c1)C(=O)N([C@H](C)CO)C[C@@H](C)[C@H](CN(C)C(=O)Nc1cccc3ccccc13)OCCCC[C@@H](C)O2 | 0.113% |
| O=[N+]([O-])c1ccccc1/C=C/CN1CCCC(CO)C1 (centres undefined) | 4.13% [at 12.5 µM] |
| CCc1ccc(-c2cc(C)no2)cc1S(=O)(=O)NCCc1ccc(S(N)(=O)=O)cc1 | 124% [at 12.5 µM] (active) |
| C[C@H](CO)N1C[C@H](C)[C@@H](CN(C)C(=O)C2CC2)Oc2ncc(-c3cccc(F)c3)cc2C1=O | -1.71% |
| CN(C[C@@H]1[C@H](c2ccccc2)[C@@H](CO)N1Cc1ccccn1)S(C)(=O)=O | 0% |
| C[C@@H]1CCCCO[C@@H](CN(C)S(=O)(=O)c2cn(C)cn2)[C@@H](C)CN([C@@H](C)CO)C(=O)c2cc(NC(=O)Nc3ccc(C(F)(F)F)cc3)ccc2O1 | -9.96% |
| CS(=O)(=O)N(CC(=O)Nc1ccc(F)cc1)C1CCCCC1 | 0.106% [at 12.5 µM] |
| O=C(Nc1cc(S(=O)(=O)Nc2ccc(Cl)cc2)ccc1O)c1ccc(F)cc1F | 118% [at 12.5 µM] (active) |

| SMILES | activation (reporter increase) |
| --- | --- |
| O=C(C[C@@H]1CC[C@H]2[C@@H](COC[C@@H](O)CN2C(=O)c2ccc3c(c2)OCO3)O1)NC1Cc2ccccc2C1 | 5.8% |
| C[C@@H]1CN([C@H](C)CO)C(=O)c2cccc(NS(=O)(=O)c3ccc(F)cc3)c2O[C@@H]1CN(C)S(=O)(=O)c1ccccc1 | -5.32% |
| COc1ccccc1C#Cc1cnc2c(c1)C(=O)N([C@@H](C)CO)C[C@H](C)[C@@H](CN(C)C(=O)CC1CC1)O2 | -1.03% |
| CC(C)c1cc(C(=O)N/N=C/C(Br)=C/c2ccccc2)n[nH]1 | 122% [at 12.5 µM] (active) |
| CC1CCCCC1NC(=O)COc1ccc(C#N)cc1 (centres undefined) | -5.71% [at 12.5 µM] |
| Cc1noc(C)c1NC(=O)N(C)C[C@H]1OCCCC[C@H](C)Oc2ccc(NC(=O)Nc3ccccc3)cc2C(=O)N([C@H](C)CO)C[C@@H]1C | -0.276% |
| O=C(Oc1ccc(F)cc1)N1CCOCC1 | -3.21% [at 12.5 µM] |
| CN1C(=O)c2cc(NC(=O)c3ccc(F)c(F)c3)ccc2OC[C@H]2O[C@@H](CC(=O)N3CCCCC3)CC[C@H]21 | -8.45% |
| C[C@@H]1CCCCO[C@@H](CN(C)Cc2ccncc2)[C@H](C)CN([C@@H](C)CO)C(=O)c2cc(N(C)C)ccc2O1 | 9.37% |
| COCCNC(=O)C[C@@H]1CC[C@H]2[C@H](COc3ccc(NS(=O)(=O)c4ccc(Cl)cc4)cc3C(=O)N2C)O1 | 12.5% |
| N#CCCN(C(=O)Nc1ccc(Cl)c(Cl)c1)C1CCCCC1 | -4.25% [at 12.5 µM] |
| O=C(C[C@@H]1CC[C@@H]2[C@H](COC[C@@H](O)CN2Cc2ccc(F)cc2)O1)NCc1ccncn1 | 5.81% |
| CCS(=O)(=O)c1ccc(O)c(NC(=O)COc2ccc(Cl)cc2)c1 | 2.08% [at 12.5 µM] |
| CCOC(=O)c1c(C)[nH]c(C)c1S(=O)(=O)NCCCc1ccco1 | 128% [at 12.5 µM] (active) |
| CC(=O)N(C)C[C@@H]1Oc2cc(-c3cccnc3)ccc2S(=O)(=O)N([C@@H](C)CO)C[C@H]1C | 0.602% |
| CCC(=O)N1[C@@H]2c3ccc(-c4cccnc4)c(=O)n3C[C@H]1[C@H](CO)[C@H]2C(=O)N1CCc2ccccc2C1 | 2.45% |
| CCCC#Cc1cnc2c(c1)C(=O)N([C@H](C)CO)C[C@H](C)[C@H](CN(C)S(=O)(=O)c1cn(C)cn1)O2 | -3.62% |
| Cc1cc(C(C)(C)C)cc(S(=O)(=O)Nc2ccc(C(=O)O)cc2)c1C | 165% [at 12.5 µM] (active) |
| C[C@H](CO)N1C[C@H](C)[C@H](CN(C)CC2CCCCC2)Oc2c(NC(=O)c3cnccn3)cccc2C1=O | 119% (active) |
| Cc1cc(C(=O)N/N=C\C(Br)=C\c2ccccc2)c(C)o1 | 1.4% [at 12.5 µM] |
| Cc1cc(-c2ccc(C)c(S(=O)(=O)Nc3ccc(S(N)(=O)=O)cc3)c2)on1 | 5.41% [at 12.5 µM] |

| SMILES | activation (reporter increase) |
| --- | --- |
| COc1ccc(OCC(=O)NCCc2ccc(S(N)(=O)=O)cc2)cc1 | -15.2% [at 12.5 µM] |
| C[C@@H]1CN([C@@H](C)CO)C(=O)Cc2cc(NC(=O)C3CC3)ccc2O[C@H]1CN(C)C(=O)NC1CCCCC1 | 0.966% |
| COCC(=O)Nc1ccc2c(c1)C(=O)N(C)[C@H]1CC[C@@H](CC(=O)NCc3cccc(F)c3)O[C@H]1CO2 | 62.5% |
| C[C@H](CO)N1C[C@H](C)[C@@H](CN(C)Cc2ccc3c(c2)OCO3)Oc2c(NC(=O)C3CCOCC3)cccc2C1=O | 319% (active) |
| O=C(NNC(=O)C1CCC1)c1ccccc1 | 1.59% [at 12.5 µM] |
| O=C(N[C@@H]1CC[C@H](CCn2cc(C3CC3)nn2)O[C@H]1CO)c1cccnc1 | -7.57% |
| COc1cc(NS(=O)(=O)c2ccc3ccccc3c2)c2ncccc2c1 | 152% [at 12.5 µM] (active) |
| Cc1ccc(C(=O)Oc2ccc(C(=S)N3CCOCC3)cc2)cc1 | -1.88% [at 12.5 µM] |
| C[C@H]1CN([C@@H](C)CO)C(=O)c2cc(N(C)C)ccc2O[C@@H]1CN(C)S(=O)(=O)c1ccc(Cl)cc1 | 47.5% |
| O=C(c1cccnc1)N1C[C@H]2[C@@H](c3ccccc31)[C@@H](CO)N2C(=O)Nc1ccccc1F | -2.82% |
| COc1ccc(NS(=O)(=O)c2ccc(F)cc2F)cn1 | -2.63% [at 12.5 µM] |
| COc1ccccc1CNS(=O)(=O)c1cc2c3c(c1)CCC(=O)N3CCC2 | 6.96% [at 12.5 µM] |
| O=C(/C=C(O)/C=C/c1ccc(O)cc1)/C=C/c1ccc(O)cc1 | 140% [at 12.5 µM] (active) |
| COc1ccc(C)cc1S(=O)(=O)NC1CCCCC1 | 375% [at 12.5 µM] (active) |
| O=S(=O)(NCCc1ccccn1)c1cc(Cl)cc(Cl)c1O | -4.9% [at 12.5 µM] |
| CCCNC(=O)Nc1ccc2c(c1)C(=O)N(C)[C@@H]1CC[C@@H](CC(=O)NC)O[C@H]1CO2 | -13.3% |
| O=S(=O)(NC1CCCC1)c1ccc(-n2cnnn2)cc1 | -2.1% [at 12.5 µM] |
| CCN(CC)S(=O)(=O)c1cc(C(=O)Nc2ccccn2)ccc1C | -6.4% [at 12.5 µM] |
| COc1ccc(OCCCC(=O)NCCc2ccccc2)cc1 | 223% [at 12.5 µM] (active) |
| O=S(=O)(NC1CC1)c1ccc(Cl)cc1 | -7.11% [at 12.5 µM] |
| CN(C)C(=O)[C@@H]1[C@@H](CO)[C@@H]2Cn3c(cccc3=O)[C@H]1N2CC1CCCCC1 | -3.4% |

| SMILES | activation (reporter increase) |
| --- | --- |
| CC(=O)Nc1ccc2nc(NC(=O)CS(=O)(=O)c3ccc(F)cc3)sc2c1 | 5.07% [at 12.5 µM] |
| CCC(=O)N1[C@H](CO)[C@@H]2c3ccccc3N(S(=O)(=O)c3ccccc3C)C[C@@H]21 | 0% |
| COc1ccc(NC(=O)Nc2ccc3c(c2)C(=O)N([C@H](C)CO)C[C@H](C)[C@H](CN(C)S(=O)(=O)c2ccc(OC)cc2)O3)cc1 | -11.1% |
| O=C1c2ccccc2C(=O)C1c1ccccc1F | -3.15% [at 12.5 µM] |
| O=C(NNC(=O)c1cc(S(=O)(=O)N2CCCCC2)ccc1Cl)c1ccccc1O | -7.51% [at 12.5 µM] |
| COCC(=O)Nc1ccc2c(c1)C(=O)N(C)[C@@H]1CC[C@@H](CC(=O)NCc3cccc(F)c3)O[C@@H]1CO2 | 41.7% |
| COc1ccc(S(=O)(=O)N(C)C[C@H]2OCCCC[C@@H](C)Oc3ccc(NC(=O)CCC(F)(F)F)cc3C(=O)N([C@@H](C)CO)C[C@H]2C)cc1 | 16.9% |
| CC(=O)N1CC[C@@H]2[C@@H](CO)N(C)c3ccc(-c4ccc(C#N)cc4)cc3[C@@H]21 | -2.99% |
| CCCNc1ncnc2sc(C)c(C)c12 | 122% [at 12.5 µM] (active) |
| CCC(=O)N[C@H]1C=C[C@@H](CC(=O)NCC2CCCCC2)O[C@H]1CO | -4.01% |
| C[C@H](CO)N1C[C@H](C)[C@H](CN(C)C(=O)Nc2cccc3ccccc23)OCCCC[C@H](C)Oc2ccc(NC(=O)Nc3ccc4c(c3)OCO4)cc2C1=O | 6.96% |
| O=C(NC1CCCC1)[C@@H]1[C@@H](CO)[C@@H]2Cn3c(ccc(-c4ccc(F)cc4)c3=O)[C@H]1N2Cc1cocn1 | 1.2% |
| COc1ccc(S(=O)(=O)Nc2cccc3c2O[C@H](CN(C)Cc2ccc4c(c2)OCO4)[C@H](C)CN([C@@H](C)CO)C3=O)cc1 | 2.28% |
| CN1C(=O)c2cc(NS(=O)(=O)c3ccc(Cl)cc3)ccc2OC[C@H]2O[C@@H](CC(=O)O)CC[C@H]21 | 37.8% |
| O=C(NN=Cc1ccccc1)c1ccccc1 | -2.03% [at 12.5 µM] |
| COc1ccc(S(=O)(=O)Nc2ccc3c(c2)C(=O)N([C@@H](C)CO)C[C@@H](C)[C@H](CN(C)C(=O)CCC(F)(F)F)OCCCC[C@H](C)O3)cc1 | -1.47% |
| CCCC(=O)Nc1ccc2c(c1)C(=O)N(C)[C@H]1CC[C@@H](CC(=O)NCc3cccc(F)c3)O[C@H]1CO2 | 120% (active) |
| C[C@@H]1CN([C@@H](C)CO)S(=O)(=O)c2ccc(-c3cccc(C(=O)N(C)C)c3)cc2O[C@@H]1CN(C)C(=O)Nc1ccccc1 | 18.2% |
| CC(C)CNS(=O)(=O)c1ccc(CCC(=O)NCc2ccc(Cl)cc2)cc1 | 15.1% [at 12.5 µM] |
| COc1ccc(CNS(=O)(=O)c2cc(-c3cc(C)no3)ccc2C(C)C)cc1 | 200% [at 12.5 µM] (active) |
| Cc1ccc(S(=O)(=O)NC2CCCCCC2)cc1C(N)=O | 62.2% [at 12.5 µM] |
